Screening results deposited in PubChem by National Center for Advancing Translational Sciences (NCATS).
Most compounds without a hit are left out; they make up all but 21% or so of the library.
Sm TGR inh: qHTS Assay for the Inhibitors of Schistosoma Mansoni Peroxiredoxins; 360,000 compounds, 3% hits; Schistosoma mansoni thioredoxin glutathione reductase (TGR), Q962Y6; purified TGR, DTNB reduction, TNB absorbance 405 nm; Potency, µM (series often up to 114 µM), usual class: inhibitors; note: nearly all actives have a fitted effect of over 60% in size
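First, TGR (20 nM dispensed) and NADPH were mixed with compound. Second, a 15 min room-temperature incubation followed. Third, further NADPH and then DTNB were added to start the reaction. Finally, TNB absorbance was monitored kinetically.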
CHX counter: Cycloheximide Counterscreen for Small Molecule Inhibitors of Shiga Toxin | cell reporter, cycloheximide protein synthesis inhibition counterscreen | max response, % | 300,000 compounds, 12% hits; in the data active = max response mostly above about 13%, no sharp cut-off; inactive = mostly below about 14%; note: read at 38.3 µM for the half of the compounds with a filed dose
NS1 inh: qHTS Assay for Inhibitors of Influenza NS1 Protein Function; Potency, µM (doses to about 46.1 µM); 270,000 compounds, 0.4% hits; calls by dose curve; note: actives are rising curves; nearly all actives have a fitted effect of over 50% in size
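Recovery from NS1-induced slow growth read by OD600 in budding yeast switched to galactose assay medium (pH 6.0, -URA) at 1:100 dilution. Compound 23 nl per well; the matching strain lacking NS1 serves as control.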
Shiga toxin inh: A qHTS for Small Molecule Inhibitors of Shiga Toxin. 290,000 compounds, 9.2% hits. inhibition, % at 38.7 µM. AID 2315, 2010. Vero cells, Shiga toxin protein synthesis inhibition reporter; in the data active = inhibition mostly above about 28%, no sharp cut-off; inactive = mostly below about 43%
Pf growth 48h: Primary qHTS for delayed death inhibitors of the malarial parasite plastid, 48 hour incubation; P. falciparum luciferase growth in erythrocytes, 48 h; Potency, µM (titrated, usually from 28.7 µM), usual class: inhibitors; 310,000 compounds, 5.9% hits
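Growth was read as firefly luciferase luminescence after a 48 h, 37 C, 5% CO2 exposure of compounds to reporter-bearing P. falciparum cultures (0.1% parasitemia, 2% hematocrit final) in Albumax-supplemented RPMI 1640.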
Pf growth 96h: Primary qHTS for delayed death inhibitors of the malarial parasite plastid, 96 hour incubation; P. falciparum luciferase reporter growth, 96 h; Potency, µM (titrated, usually from 28.7 µM), most hits filed as inhibitors; 320,000 compounds, 6.9% hits; AID 504834, 2011
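Compounds incubated with erythrocytes infected by luciferase-expressing P. falciparum (2% hematocrit, 0.05% parasitemia final) for 96 hours, 37 C in 5% CO2. Growth inhibition scored as decreased luciferase luminescence.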
Numbers stand for hits; i = inactive; ? = inconclusive; nt = no result given; [ ] = remark or other dose. Unless noted, calls come from the whole dose curve; as a rule, active = well fitted curve in the direction sought with a large enough effect; inconclusive = small, poorly fitted or top-dose-only effect, or another doubt; inactive = no such curve, though single readings can be large; an effect the other way counts as inactive or inconclusive.

SMILES	Sm TGR inh	CHX counter	NS1 inh	Shiga toxin inh	Pf growth 48h	Pf growth 96h
COc1ccc(-c2nnc(SCC(=O)Nc3ccc(F)cc3)s2)cc1	i	nt	nt	nt	nt	nt
C/C(=N/Nc1nc(C)cc(=O)[nH]1)C(=O)O	nt	nt	i	nt	nt	nt
N#Cc1c(N2CCSCC2)nsc1-c1ccccc1Cl	i	29.5	i	i	?	?
CN(Cc1ccc(Cl)cc1)C(=O)c1cc(S(=O)(=O)N2CCOCC2)ccc1N1CCCC1	i	nt	nt	nt	?	?
Cc1cc(OCc2cc(C(=O)N(C)C(C)c3ccccn3)no2)cc(C)c1Cl (stereo not drawn)	i	41.0	i	101.8	i	i
CCc1c(C)c2cc(Cl)c(O)c(CN3CCCCC3)c2oc1=O	i	i	i	i	i	i
CCOc1ccc2[nH]cc(C(=O)O)c(=O)c2c1	i	i	i	i	i	nt
COc1ccccc1NC(=O)n1ncc2c(C)cccc21	i	nt	nt	nt	nt	nt
CCN(CC)C(=O)Cn1cc(C(=O)C(=O)NCCc2c[nH]c3ccccc23)c2ccccc21	i	i	i	i	i	i
COCCNC(=O)c1ccc2ccccc2n1	i	26.5	i	i	i	i
O=C(NC(=S)Nc1ccccc1O)c1ccccc1Cl	nt	44	i	77	i	i[1.15 µM]
CC(Oc1ccc2c(-c3ccccc3)cc(=O)oc2c1)C(=O)O (stereo not drawn)	?	i	i	i	i	i
Cc1ccccc1-c1cc2nccc(-c3cc(Cl)ccc3O)n2n1	i	nt	nt	nt	nt	nt
CC1(C)CC(=O)C(C=Nc2ccc(O)c(N=CC3=C(O)CC(C)(C)CC3=O)c2)=C(O)C1	i	i	nt	i	10.4µM	?
CC(C)(O)/C=C1/Oc2ccccc2C1N1CCCCC1 (stereo not drawn)	35µM	i	i	i	i	i
COc1cccc(NC(=S)NN=C2CCCCCC2)c1	i	26	i	53	i	?
COc1ccc(OC(=O)CSc2nnc(-c3ccc(F)cc3)o2)cc1	i	nt	nt	nt	nt	nt
CCC1CCCCN1CCCNC(=O)c1ccc2nc(N3CCC(C)CC3)sc2c1 (stereo not drawn)	i	29	i	90	?	?
COc1ccc(/C=C/C(=O)O)cc1S(=O)(=O)N1CCCC1	i	i	i	i	i	5.86µM
O=C(NNC(=S)Nc1ccccc1)c1ccc(O)cc1	i	45	i	73	i	i
O=C(Cn1c(=O)nc(-c2ccccc2)c2ccccc21)Nc1cccc(C(F)(F)F)c1	i	nt	nt	nt	nt	nt
CSc1ccc(-c2nnn(Cc3ccc(C)cc3)n2)cc1	i	21	i	i	nt	i
O=C(CSc1nnc(CNC(=O)c2ccccc2)o1)NCc1ccc2c(c1)OCO2	i	i	i	i	i	?
C=CCSC1=Nc2sccc2C2=NC(=O)CN12	i	i	i	i	i	i
CCOC(=O)c1sc2nc(NC(=O)COc3ccccc3)sc2c1C	i	i	i	i	nt	1.65µM
SMILES	Sm TGR inh	CHX counter	NS1 inh	Shiga toxin inh	Pf growth 48h	Pf growth 96h
CCCN(CCC)C(=O)Cn1c(SCc2cccc(C(F)(F)F)c2)nc2cccnc21	i	nt	nt	nt	nt	nt
O=C(OCC1CCCO1)c1ccc2c(c1)N(Cc1ccccc1)C(=O)c1ccccc1S2(=O)=O (stereo not drawn)	i	nt	nt	nt	nt	nt
CN(Cc1ncc[nH]1)C(=O)CC1C(=O)NCCN1Cc1c(F)cccc1Cl (stereo not drawn)	i	i	i	i	i	i
COc1ccccc1NS(=O)(=O)c1ccc(N/N=C(\C)C(C)C)c([N+](=O)[O-])c1	i	i	i	i	8.28µM	?
CC(C)CN1CCN(CCCc2ccccc2)C(CCO)C1 (stereo not drawn)	i	i	i	i	?	9.3µM
O=C(Nc1ccc(Cl)cc1)c1ccco1	i	33	i	i	i	5.2µM
NC(N)=Nc1nc2ccccc2o1	i	i	i	i	i	i
CC(=O)Nc1ccc(NC(=O)CCCn2cnc3ccccc3c2=O)cc1	i	i	i	i	nt	i
Cc1nccn1-c1c2c(c(C#N)c3nc4ccccc4n13)CCC2	25µM	i	i	i	i	i
COc1ccc(-c2csc(NC(=O)c3ccccc3F)c2C(=O)O)cc1	i	36	i	59	i	?
O=C(NCC(c1ccco1)S(=O)(=O)c1cccs1)c1ccc(F)c(F)c1 (stereo not drawn)	16µM	nt	nt	nt	nt	nt
COc1ccccc1N1CCN(C(=O)Cn2ncc3ccsc3c2=O)CC1	i	nt	nt	nt	nt	nt
COc1ccc(C(=O)Nc2nnc(C(C)C)s2)cc1OC	i	nt	nt	nt	nt	nt
